According to PubChem BioAssay:

What follows are compounds tested on Sonic hedgehog protein (Shh) (assay: small-molecule binders of Shh protein, primary screen, biochemical, small-molecule microarray, 635/667 nm fluorescence (AID 1151;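 note: Shh protein binding to compounds spotted on small-molecule microarray slides; score combines spot fluorescence intensity with signal-to-noise across triplicate slides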)). Conditions: small-molecule microarray binding, 635 nm fluorescence; higher = more signal.
With `COCCCNC(=O)[C@]1(Cc2ccccc2N=[N+]=[N-])N=C(c2ccc(OCCCO)cc2)O[C@@H]1c1ccccc1N=[N+]=[N-]` the composite z-score was -0.973. Work on `O=C1OC[C@@H](c2ccccc2)N2CC(/C=C/c3ccccc3)=CC12` (stereo partly drawn) yielded a composite z-score of -1.05. `CC(C)CNC(=O)[C@@]1(c2ccc([N+](=O)[O-])cc2)CC(=O)N(C2CCCCC2)[C@@H]1c1ccc(CO)cc1I` showed a composite z-score of 0.425. Compound `COCCOC(=O)N1C(=O)[C@@]2(c3cc(C#Cc4ccc(OC)cc4)ccc31)[C@H](C(=O)N1CCCCCCC1)[C@H]1C(=O)O[C@H](c3ccccc3)[C@H](c3ccccc3)N1[C@@H]2c1ccc(O)cc1` has a composite z-score of 1.47. `COCCCNC(=O)[C@]1(Cc2ccccc2CN=[N+]=[N-])N=C(c2ccc(OCCCO)cc2)O[C@@H]1c1ccccc1` gave a composite z-score of -1.07. `C=CCC(OC(C)=O)[C@@H]1[C@@H](N(Cc2cc3ccccc3o2)C(=O)Cc2ccc(F)cc2)c2cc(OCCCO)ccc2N1C(=O)c1ccc2ccccc2n1` (stereo partly drawn) was tested, and the composite z-score was 0.0974. For `CCN(CC)c1ccc(N2CC=CC34O[C@@H]5/C=C\CCC(C)OC(=O)C5[C@H]3C(=O)N(CCO)[C@@H]4C2=O)cc1` (stereo partly drawn), the composite z-score was 0.414. `CCOC(=O)C[C@H]1[C@H](OC(=O)Cc2ccc3c(c2)OCO3)[C@@H](NC(=O)Cc2ccc(OC)cc2)c2cc(OCCCO)ccc2N1C(=O)c1ccccc1` was tested, and the composite z-score was 0.528.
